{
  "source": "paper PMC7862700",
  "about": "“An all-to-all approach to the identification of sequence-specific readers for epigenetic DNA modifications on cytosine”",
  "experiment_in_all_cases": "DAPPL (digital affinity profiling via proximity ligation, sequencing); 10 mM Tris-HCl pH 7.5, 50 mM NaCl, 1 mM DTT, 4% glycerol, room temperature, 30 min; GST-TFs on glutathione beads, 16-mer random dsDNA library, 0.1% formaldehyde crosslink after washing; high values mean tight binding",
  "conditions_in_all_cases": "protein: recombinant; tags: N-terminal GST; dsDNA, one strand shown",
  "key": {"FLI1": {"molecular_target": "T1, FLI1 (Homo sapiens, UniProt Q01543 1-452)", "T1 sequence": "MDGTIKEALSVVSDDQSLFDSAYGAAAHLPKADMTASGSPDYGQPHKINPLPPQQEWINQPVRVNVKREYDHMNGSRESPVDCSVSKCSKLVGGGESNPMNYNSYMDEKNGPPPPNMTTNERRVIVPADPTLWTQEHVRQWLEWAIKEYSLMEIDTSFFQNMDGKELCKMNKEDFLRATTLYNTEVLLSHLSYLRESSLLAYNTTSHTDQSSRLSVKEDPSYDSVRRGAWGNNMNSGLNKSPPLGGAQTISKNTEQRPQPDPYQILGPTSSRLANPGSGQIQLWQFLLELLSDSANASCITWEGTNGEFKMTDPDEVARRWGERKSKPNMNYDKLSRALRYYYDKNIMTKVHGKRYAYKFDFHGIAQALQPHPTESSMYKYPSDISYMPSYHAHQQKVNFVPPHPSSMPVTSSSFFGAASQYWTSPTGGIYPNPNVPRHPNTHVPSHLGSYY", "outline": "(§1)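 Binding signal is given per hexamer as its read frequency for a factor divided by its frequency in the tag-only sample. GST-fused human transcription factors were expressed in yeast, captured on glutathione beads, barcoded with DNA and pooled with that sample, then incubated with 200 nmole of a 16-mer random double-stranded DNA library in Tris/NaCl/DTT/glycerol buffer for 30 min at room temperature. The pools were then washed, crosslinked, proximity-ligated, amplified by PCR and sequenced on an Illumina NextSeq500.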"}, "GABPA": {"molecular_target": "T2, GABPA (Homo sapiens, UniProt Q06546 1-454)", "T2 sequence": "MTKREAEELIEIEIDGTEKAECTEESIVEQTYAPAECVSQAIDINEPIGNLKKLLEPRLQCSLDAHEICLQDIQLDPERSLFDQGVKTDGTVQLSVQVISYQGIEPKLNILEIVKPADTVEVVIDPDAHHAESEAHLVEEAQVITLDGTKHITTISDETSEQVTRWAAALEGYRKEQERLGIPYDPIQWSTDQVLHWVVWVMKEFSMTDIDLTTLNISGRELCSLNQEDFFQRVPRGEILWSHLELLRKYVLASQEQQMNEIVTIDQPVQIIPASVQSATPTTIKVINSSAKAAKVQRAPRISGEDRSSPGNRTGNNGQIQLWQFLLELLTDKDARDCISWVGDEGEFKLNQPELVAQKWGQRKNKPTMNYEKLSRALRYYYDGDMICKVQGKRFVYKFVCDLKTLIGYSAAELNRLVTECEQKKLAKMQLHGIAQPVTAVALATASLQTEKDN", "outline": "as §1"}, "ERG": {"molecular_target": "T3, ERG (Homo sapiens, UniProt P11308 1-479)", "T3 sequence": "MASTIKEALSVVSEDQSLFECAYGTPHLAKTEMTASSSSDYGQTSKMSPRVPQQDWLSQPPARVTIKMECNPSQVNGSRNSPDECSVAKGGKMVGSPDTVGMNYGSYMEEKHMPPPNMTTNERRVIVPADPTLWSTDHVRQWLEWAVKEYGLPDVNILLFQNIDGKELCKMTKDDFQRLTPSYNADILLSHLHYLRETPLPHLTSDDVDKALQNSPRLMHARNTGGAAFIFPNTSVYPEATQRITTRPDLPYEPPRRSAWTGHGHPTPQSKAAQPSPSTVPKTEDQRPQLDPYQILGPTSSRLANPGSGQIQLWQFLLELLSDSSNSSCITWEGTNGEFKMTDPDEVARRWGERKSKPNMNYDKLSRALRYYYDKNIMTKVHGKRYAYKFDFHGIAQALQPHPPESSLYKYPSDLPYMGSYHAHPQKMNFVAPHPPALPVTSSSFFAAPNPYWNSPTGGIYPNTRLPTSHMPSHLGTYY", "outline": "as §1"}, "EHF": {"molecular_target": "T4, EHF (Homo sapiens, UniProt Q9NZC4 1-300)", "T4 sequence": "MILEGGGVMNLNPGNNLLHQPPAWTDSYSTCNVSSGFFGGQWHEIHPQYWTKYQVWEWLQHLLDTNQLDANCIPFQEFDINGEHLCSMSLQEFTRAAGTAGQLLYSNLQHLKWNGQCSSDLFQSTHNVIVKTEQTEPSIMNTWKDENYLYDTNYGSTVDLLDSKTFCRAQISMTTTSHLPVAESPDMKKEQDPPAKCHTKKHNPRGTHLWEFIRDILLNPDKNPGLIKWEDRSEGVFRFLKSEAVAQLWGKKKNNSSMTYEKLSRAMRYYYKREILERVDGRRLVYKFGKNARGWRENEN", "outline": "as §1"}, "SPI1": {"molecular_target": "SPI1 (Homo sapiens, UniProt P17947 1-270)", "outline": "as §1"}, "SPIB": {"molecular_target": "SPIB (Homo sapiens, UniProt Q01892 1-262)", "sequence (Q01892 whole entry)": "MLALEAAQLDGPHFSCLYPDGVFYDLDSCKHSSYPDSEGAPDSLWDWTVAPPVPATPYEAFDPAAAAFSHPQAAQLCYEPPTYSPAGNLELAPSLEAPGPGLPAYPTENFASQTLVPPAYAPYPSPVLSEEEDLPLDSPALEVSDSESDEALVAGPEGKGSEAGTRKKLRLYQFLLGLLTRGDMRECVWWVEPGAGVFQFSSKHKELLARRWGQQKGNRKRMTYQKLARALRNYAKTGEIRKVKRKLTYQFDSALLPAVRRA", "outline": "as §1"}, "FEV": {"molecular_target": "T5, FEV (Homo sapiens, UniProt Q99581 1-238)", "T5 sequence": "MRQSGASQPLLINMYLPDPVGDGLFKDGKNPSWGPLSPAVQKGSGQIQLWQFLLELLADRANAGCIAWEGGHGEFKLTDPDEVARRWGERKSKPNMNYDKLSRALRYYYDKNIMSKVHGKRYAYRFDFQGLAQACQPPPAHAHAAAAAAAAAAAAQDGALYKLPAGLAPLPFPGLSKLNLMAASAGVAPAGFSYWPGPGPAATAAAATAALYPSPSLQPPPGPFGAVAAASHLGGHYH", "outline": "as §1"}, "ETV5": {"molecular_target": "ETV5 (Homo sapiens, UniProt P41161 1-510)", "sequence (P41161 whole entry)": "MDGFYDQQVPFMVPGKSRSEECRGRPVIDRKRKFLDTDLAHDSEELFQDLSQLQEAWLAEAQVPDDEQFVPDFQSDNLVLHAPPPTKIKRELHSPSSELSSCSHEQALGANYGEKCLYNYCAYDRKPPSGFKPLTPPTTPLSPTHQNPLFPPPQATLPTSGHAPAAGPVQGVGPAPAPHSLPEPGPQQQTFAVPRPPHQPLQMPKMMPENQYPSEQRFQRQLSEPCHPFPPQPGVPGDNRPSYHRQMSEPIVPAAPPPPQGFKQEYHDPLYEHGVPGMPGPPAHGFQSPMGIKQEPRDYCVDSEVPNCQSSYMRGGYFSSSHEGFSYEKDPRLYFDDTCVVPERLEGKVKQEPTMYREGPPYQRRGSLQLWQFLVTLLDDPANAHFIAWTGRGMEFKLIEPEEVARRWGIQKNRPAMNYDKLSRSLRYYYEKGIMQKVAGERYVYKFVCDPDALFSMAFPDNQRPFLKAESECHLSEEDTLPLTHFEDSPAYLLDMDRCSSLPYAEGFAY", "outline": "as §1"}, "SPIC": {"molecular_target": "T6, SPIC (Homo sapiens, UniProt Q8N5J4 1-248)", "T6 sequence": "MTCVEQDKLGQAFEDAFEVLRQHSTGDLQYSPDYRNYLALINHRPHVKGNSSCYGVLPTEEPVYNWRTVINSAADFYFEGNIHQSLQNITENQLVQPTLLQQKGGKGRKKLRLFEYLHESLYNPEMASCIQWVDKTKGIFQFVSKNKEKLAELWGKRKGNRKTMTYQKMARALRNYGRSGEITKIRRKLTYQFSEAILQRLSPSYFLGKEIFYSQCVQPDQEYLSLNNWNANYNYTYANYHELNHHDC", "outline": "as §1"}, "ELF4": {"molecular_target": "ELF4 (Homo sapiens, UniProt Q99607 1-663)", "sequence (Q99607 whole entry)": "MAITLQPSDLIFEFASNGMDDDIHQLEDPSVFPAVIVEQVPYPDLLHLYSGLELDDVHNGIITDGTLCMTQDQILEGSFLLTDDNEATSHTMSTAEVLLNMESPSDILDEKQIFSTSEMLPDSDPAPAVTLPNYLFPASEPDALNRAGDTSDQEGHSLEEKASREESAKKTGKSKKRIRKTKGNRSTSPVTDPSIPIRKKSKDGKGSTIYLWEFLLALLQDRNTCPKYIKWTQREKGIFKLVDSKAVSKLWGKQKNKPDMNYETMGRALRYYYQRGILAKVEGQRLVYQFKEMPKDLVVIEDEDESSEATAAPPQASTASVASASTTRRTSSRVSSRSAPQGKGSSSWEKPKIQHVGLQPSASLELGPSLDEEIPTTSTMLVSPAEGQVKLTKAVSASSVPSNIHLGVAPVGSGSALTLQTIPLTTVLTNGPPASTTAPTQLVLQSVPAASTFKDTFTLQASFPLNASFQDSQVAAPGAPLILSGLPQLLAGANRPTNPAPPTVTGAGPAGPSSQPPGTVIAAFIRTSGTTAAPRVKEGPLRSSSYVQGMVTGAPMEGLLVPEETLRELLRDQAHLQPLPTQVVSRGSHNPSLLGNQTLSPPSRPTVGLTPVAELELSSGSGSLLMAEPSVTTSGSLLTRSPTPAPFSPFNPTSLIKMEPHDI", "outline": "as §1"}, "ETV1": {"molecular_target": "ETV1 (Homo sapiens, UniProt P50549 1-477)", "sequence (P50549 whole entry)": "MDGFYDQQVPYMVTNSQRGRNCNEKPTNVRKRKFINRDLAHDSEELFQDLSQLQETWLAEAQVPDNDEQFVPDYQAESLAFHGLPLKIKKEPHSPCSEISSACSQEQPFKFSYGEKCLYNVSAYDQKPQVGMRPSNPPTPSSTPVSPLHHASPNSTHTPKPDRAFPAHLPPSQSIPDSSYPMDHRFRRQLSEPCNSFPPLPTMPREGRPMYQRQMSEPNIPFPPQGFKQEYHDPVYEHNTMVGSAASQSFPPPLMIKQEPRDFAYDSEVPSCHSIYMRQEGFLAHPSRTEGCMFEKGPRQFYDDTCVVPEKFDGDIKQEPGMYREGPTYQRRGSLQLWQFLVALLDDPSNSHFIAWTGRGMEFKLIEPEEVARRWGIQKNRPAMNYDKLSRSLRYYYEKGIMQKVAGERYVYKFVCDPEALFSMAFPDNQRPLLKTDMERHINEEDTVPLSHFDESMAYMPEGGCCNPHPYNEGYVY", "outline": "as §1"}, "ETV3L": {"molecular_target": "T7, ETV3L (Homo sapiens, UniProt Q6ZN32 1-361)", "T7 sequence": "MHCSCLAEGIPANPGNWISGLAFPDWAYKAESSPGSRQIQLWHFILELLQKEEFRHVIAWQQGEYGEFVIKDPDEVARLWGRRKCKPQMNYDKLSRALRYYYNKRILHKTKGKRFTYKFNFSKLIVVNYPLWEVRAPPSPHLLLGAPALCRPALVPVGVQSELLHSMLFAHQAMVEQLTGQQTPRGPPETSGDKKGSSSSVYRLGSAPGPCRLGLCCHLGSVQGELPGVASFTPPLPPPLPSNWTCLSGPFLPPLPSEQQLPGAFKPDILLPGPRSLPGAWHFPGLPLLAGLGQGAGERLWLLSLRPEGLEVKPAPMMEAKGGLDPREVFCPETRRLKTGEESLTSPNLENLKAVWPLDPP", "outline": "as §1"}, "ETV6": {"molecular_target": "ETV6 (Homo sapiens, UniProt P41212 1-452)", "sequence (P41212 whole entry)": "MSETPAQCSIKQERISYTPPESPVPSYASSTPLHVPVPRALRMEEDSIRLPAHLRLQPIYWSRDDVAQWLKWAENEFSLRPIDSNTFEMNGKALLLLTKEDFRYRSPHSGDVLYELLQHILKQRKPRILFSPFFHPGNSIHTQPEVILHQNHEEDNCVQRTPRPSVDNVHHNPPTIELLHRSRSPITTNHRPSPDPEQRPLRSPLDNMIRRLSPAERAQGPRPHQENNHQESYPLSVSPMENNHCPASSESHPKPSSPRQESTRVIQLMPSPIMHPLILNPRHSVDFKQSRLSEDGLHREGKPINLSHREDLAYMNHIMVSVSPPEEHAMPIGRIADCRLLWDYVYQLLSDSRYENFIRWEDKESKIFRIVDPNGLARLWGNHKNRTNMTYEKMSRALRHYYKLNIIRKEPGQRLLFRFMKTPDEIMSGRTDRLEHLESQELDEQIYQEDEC", "outline": "as §1"}, "ELF1": {"molecular_target": "ELF1 (Homo sapiens, UniProt P32519 1-619)", "sequence (P32519 whole entry)": "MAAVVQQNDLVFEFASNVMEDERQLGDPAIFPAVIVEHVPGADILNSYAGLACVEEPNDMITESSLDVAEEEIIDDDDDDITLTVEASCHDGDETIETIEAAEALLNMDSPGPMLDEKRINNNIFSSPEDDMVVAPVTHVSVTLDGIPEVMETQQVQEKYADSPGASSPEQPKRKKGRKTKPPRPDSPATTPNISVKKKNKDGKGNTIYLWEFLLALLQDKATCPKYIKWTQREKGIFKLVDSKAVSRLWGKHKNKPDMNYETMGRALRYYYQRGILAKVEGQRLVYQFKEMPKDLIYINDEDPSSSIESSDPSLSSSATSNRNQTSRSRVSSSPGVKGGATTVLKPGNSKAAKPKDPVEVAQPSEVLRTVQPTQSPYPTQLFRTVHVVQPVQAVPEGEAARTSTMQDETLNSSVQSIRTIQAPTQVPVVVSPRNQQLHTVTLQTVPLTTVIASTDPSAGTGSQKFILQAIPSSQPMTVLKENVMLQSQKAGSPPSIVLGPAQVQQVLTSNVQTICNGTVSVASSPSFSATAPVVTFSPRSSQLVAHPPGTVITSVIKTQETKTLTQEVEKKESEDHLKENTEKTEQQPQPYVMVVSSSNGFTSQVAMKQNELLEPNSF", "outline": "as §1"}, "ELK3": {"molecular_target": "T8, ELK3 (Homo sapiens, UniProt P41970 1-407)", "T8 sequence": "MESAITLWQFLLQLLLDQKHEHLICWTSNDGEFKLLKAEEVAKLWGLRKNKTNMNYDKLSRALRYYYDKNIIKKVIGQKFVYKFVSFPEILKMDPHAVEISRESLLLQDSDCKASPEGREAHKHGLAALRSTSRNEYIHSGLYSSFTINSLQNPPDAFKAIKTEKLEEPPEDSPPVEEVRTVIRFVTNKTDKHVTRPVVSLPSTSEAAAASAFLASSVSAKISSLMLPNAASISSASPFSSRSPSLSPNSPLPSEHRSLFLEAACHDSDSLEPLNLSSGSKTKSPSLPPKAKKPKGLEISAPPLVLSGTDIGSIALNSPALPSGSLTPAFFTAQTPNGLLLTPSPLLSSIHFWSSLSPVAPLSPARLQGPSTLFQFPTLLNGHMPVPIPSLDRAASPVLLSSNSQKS", "outline": "as §1"}, "ELF5": {"molecular_target": "T9, ELF5 (Homo sapiens, UniProt Q9UKW6-2 1-255)", "T9 sequence": "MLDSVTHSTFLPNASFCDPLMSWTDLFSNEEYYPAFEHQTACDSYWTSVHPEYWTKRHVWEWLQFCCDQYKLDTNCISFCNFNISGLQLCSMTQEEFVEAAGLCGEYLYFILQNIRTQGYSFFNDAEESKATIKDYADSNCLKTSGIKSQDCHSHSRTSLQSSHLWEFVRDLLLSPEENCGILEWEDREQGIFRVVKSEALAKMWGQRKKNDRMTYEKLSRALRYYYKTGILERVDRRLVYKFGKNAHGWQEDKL", "outline": "as §1"}},
  "data": [
    {"sequence": "TGTGGC", "values": [
      {"measurement": "binding signal", "setting": "FLI1", "value": "1.05 fold enrichment (6-mer frequency, TF over GST control)"},
      {"measurement": "binding signal", "setting": "GABPA", "value": "1.03 fold enrichment (6-mer frequency, TF over GST control)"},
      {"measurement": "binding signal", "setting": "ERG", "value": "1.07 fold enrichment (6-mer frequency, TF over GST control)"},
      {"measurement": "binding signal", "setting": "EHF", "value": "1.02 fold enrichment (6-mer frequency, TF over GST control)"},
      {"measurement": "binding signal", "setting": "SPI1", "value": "1.14 fold enrichment (6-mer frequency, TF over GST control)"},
      {"measurement": "binding signal", "setting": "SPIB", "value": "1.09 fold enrichment (6-mer frequency, TF over GST control)"},
      {"measurement": "binding signal", "setting": "FEV", "value": "1.13 fold enrichment (6-mer frequency, TF over GST control)"},
      {"measurement": "binding signal", "setting": "ETV5", "value": "1.01 fold enrichment (6-mer frequency, TF over GST control)"},
      {"measurement": "binding signal", "setting": "SPIC", "value": "1.14 fold enrichment (6-mer frequency, TF over GST control)"},
      {"measurement": "binding signal", "setting": "ELF4", "value": "1.02 fold enrichment (6-mer frequency, TF over GST control)"},
      {"measurement": "binding signal", "setting": "ETV1", "value": "1.05 fold enrichment (6-mer frequency, TF over GST control)"},
      {"measurement": "binding signal", "setting": "ETV3L", "value": "1.06 fold enrichment (6-mer frequency, TF over GST control)"},
      {"measurement": "binding signal", "setting": "ETV6", "value": "1.19 fold enrichment (6-mer frequency, TF over GST control)"}
    ]},
    {"sequence": "TACGGT", "values": [
      {"measurement": "binding signal", "setting": "FLI1", "value": "1.01 fold enrichment (6-mer frequency, TF over GST control)"},
      {"measurement": "binding signal", "setting": "GABPA", "value": "1.02 fold enrichment (6-mer frequency, TF over GST control)"},
      {"measurement": "binding signal", "setting": "ERG", "value": "1.02 fold enrichment (6-mer frequency, TF over GST control)"},
      {"measurement": "binding signal", "setting": "ELF1", "value": "1.01 fold enrichment (6-mer frequency, TF over GST control)"},
      {"measurement": "binding signal", "setting": "SPIB", "value": "1.02 fold enrichment (6-mer frequency, TF over GST control)"},
      {"measurement": "binding signal", "setting": "ELK3", "value": "1.11 fold enrichment (6-mer frequency, TF over GST control)"},
      {"measurement": "binding signal", "setting": "ETV5", "value": "1.04 fold enrichment (6-mer frequency, TF over GST control)"},
      {"measurement": "binding signal", "setting": "SPIC", "value": "1.02 fold enrichment (6-mer frequency, TF over GST control)"},
      {"measurement": "binding signal", "setting": "ELF4", "value": "1.05 fold enrichment (6-mer frequency, TF over GST control)"},
      {"measurement": "binding signal", "setting": "ETV1", "value": "1.01 fold enrichment (6-mer frequency, TF over GST control)"},
      {"measurement": "binding signal", "setting": "ELF5", "value": "1.04 fold enrichment (6-mer frequency, TF over GST control)"}
    ]}
  ]
}
